According to PubChem BioAssay (NCI):
The panel holds about 83,000 compounds, 20% with a hit somewhere; the sample as a whole holds those more often.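 Results are percent growth after 48 hours of single-concentration exposure. 100 means growth as in untreated cells, lower positive values show inhibition; negative values down to -100 show cell death.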 Calls of active or inactive are those of the source. The calls were made as follows: active = growth percent below 10; inactive = the rest.

The compounds below were run on HL-60(TB) leukemia (assay: NCI-60 one-dose screen, 48 h (100 = growth as untreated, 0 = no growth, -100 = all killed)). Conditions: 10 µM unless noted.

Row | SMILES | growth
1 | Cn1c2ccccc2c2c3c(c4c5cc(Br)ccc5n(C)c4c21)C(=O)N(O)C3=O | -33.2% (active)
2 | COc1ccc(/C=C2\N=C(c3ccccc3)N(C(=O)c3ccccc3O)NC2=O)cc1 | -10.5% (active)
3 | Cc1cc(N2CCOCC2)nc(N(CCNc2ccnc3cc(Cl)ccc23)Cc2cccs2)n1 | -63.2% (active)
4 | C=C(C[n+]1ccccc1)[C@@H]1CC[C@]2(C(=O)OC)CC[C@]3(C)[C@H](CC[C@@H]4[C@@]5(C)CC[C@H](O)C(C)(C)[C@@H]5CC[C@]43C)[C@@H]12 | 93.5% (inactive)
5 | COc1ccc(CSc2nnc(SCC(=O)Nc3ccc(Cl)cc3)s2)cc1 | 56.9% (inactive)
6 | COc1cc2nc(N3CCC[C@H](NC4=CC(=O)c5ccccc5C4=O)C3)nc(N)c2cc1OC | -64.6% (active)
7 | COc1ccc(C2=Nc3c(N)ncnc3NC(c3cccc(Nc4ccnc5cc(C(F)(F)F)ccc45)c3)C2)cc1 (stereo unspecified) | 42.7% (inactive)
8 | CNc1ccc(-c2cc(=O)oc3ccc(Cl)cc23)cc1 | -13.5% (active)
9 | COc1ccccc1N1CCN(C(=O)c2ccc3nc(NC(=O)c4ccc(NCCc5ccccc5)c([N+](=O)[O-])c4)sc3c2)CC1 | 94.3% (inactive)
10 | C=CC(=O)OCCCCCCCC | 88.6% (inactive)
11 | CCCCNC(=O)NS(=O)(=O)c1ccc(N2N=C(c3cc(C)ccc3C)CC2c2cc(OC)c(OC)c(OC)c2)cc1 (stereo unspecified) | -16.1% (active)
12 | Cc1ccccc1C(c1ccccc1)c1ccccc1C | 88.4% (inactive)
13 | Cc1cc(NCCCNc2ccnc3cc(Cl)ccc23)nc(N2CCN(C)CC2)n1 | 15.7% (inactive)
14 | C=C(C)[C@@H]1CCC[C@]2(C(=O)N3CCN(C)CC3)CC[C@]3(C)[C@@H](CC[C@@H]4[C@@]5(C)CC/C(=N\NC(=O)c6ccncc6)C(C)(C)[C@@H]5CC[C@]43C)[C@@H]12 | 82.8% (inactive)
15 | COc1ccc(NC(=O)c2sc3nc(C)c(C(O)c4ccc(OC)cc4)cc3c2N)cc1 (stereo unspecified) | -59.5% (active)
16 | O=C1OCC2=C1C(c1ccc(Cl)c(Cl)c1)c1cc3c(cc1N2CCO)OCCO3 (stereo unspecified) | -18.9% (active)
17 | Nc1ccc(Cl)c2c(=O)c3ccccc3[nH]c12 | 63.7% (inactive)
18 | CC(C)=CCC[C@](C)(O)[C@H]1CC[C@]2(C)[C@@H]1CC[C@@H]1[C@@]3(C)C/C(=C/c4cccc([N+](=O)[O-])c4)C(=O)C(C)(C)[C@@H]3CC[C@]12C | 68.4% (inactive)

Row | SMILES | growth
19 | O=Cc1c[nH]c2ccc(NC(=O)OCc3ccccc3)cc12 | 200% (inactive)
20 | S=CN1CCCCC1 | 102% (inactive)
21 | CC(Br)C(OC(=O)c1ccccc1Cl)c1cc2c(cc1Br)OCO2 (stereo unspecified) | 103% (inactive)
22 | CCOC(=O)CCN(CCC(=O)OCC)c1ccccc1 | 104% (inactive)
23 | C=CCn1c(SCC(=O)Nc2ccc(C(=O)/C=C/c3cc(OC)c(OC)c(OC)c3)cc2)nnc1-c1ccc(Cl)cc1 | 12.3% (inactive)
24 | Clc1ccc(Nc2scc3[n+]2CCC3)cc1 | 98.3% (inactive)
25 | COc1cc2ncnc(Nc3ccc(S(=O)(=O)Nc4nccs4)cc3)c2cc1OCCCN1CCOCC1 | 112% (inactive)
26 | O=C1/C(=C\c2cccn2Cc2ccc(Cl)cc2)c2ccccc2N1c1c(Cl)cccc1Cl | 79.7% (inactive)
27 | COc1cc(-c2nn(-c3cccc(NC(=O)c4ccc(N5CCOCC5)c(C(F)(F)F)c4)c3)cc2-c2ccncc2)ccc1Cl | -8.08% (active)
28 | COc1cc(C2CC(c3cccc(Nc4ccncc4)c3)=NN2C(C)=O)cc(OC)c1OC (stereo unspecified) | 94.6% (inactive)
29 | Nc1c(C(=O)C[C@@H](N)CO)ccc2c1C(=O)CCO2 | 51.9% (inactive)
30 | Cc1nn(-c2ccc(Cl)cc2)c2ncnc(N/N=C/c3cccc([N+](=O)[O-])c3)c12 | 31% (inactive)
31 | COc1ccc(/C(C)=C(\c2ccc(Cl)cc2)c2ccc(OCCN(C)C)cc2)cc1F | 58.2% (inactive)
32 | CCOC(=O)c1sc(NC(=O)COc2ccc(/C=C3\Cc4ccc(Cl)cc4C3=O)cc2)nc1C | 98% (inactive)
33 | O=C(Oc1ccc[nH]c1=O)c1cc([N+](=O)[O-])cc([N+](=O)[O-])c1 | 75.7% (inactive)
34 | CC(=O)C1C(=O)C(=O)N(c2cccc([N+](=O)[O-])c2)C1=O (stereo unspecified) | 103% (inactive)
35 | CN1CCN(Cc2ccc(NC(=O)c3cncc(C#Cc4c(N)ncc5ccc(C#N)cc45)c3)cc2C(F)(F)F)CC1 | 9.71% (active)
36 | O=C(CC12CC3CC(CC(C3)C1)C2)NCCOCCOCCOCCNC(=O)c1cc2c(o1)C(=O)c1ccccc1C2=O | -7.22% (active)
